The source of these data is the supplement of paper PMC7411640.

The structures appear in SMILES notation. Structures can show the parent of a compound that is named as a salt.

The subject of the test is MDA-MB-468. Description: phospho-S6 immunofluorescence (DAPI-normalised), per-plate z-score; higher = higher phospho-S6 signal (less pathway suppression). Particulars: co-treatment: lapatinib 1 uM; 24 h. On the procedure: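 GPCR-targeted compound library (MedChemExpress HY-L006) tested on MDA-MB-468 PTEN-null TNBC cells in 384-well plates at 0.1, 1 or 10 uM, combined with vehicle, GDC0941 450 nM or lapatinib 1 uM, for 24 h. Phospho-S6 (S240/244) immunofluorescence normalised to DAPI and expressed as a per-plate z-score; values are the mean of biological triplicates.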
`CC(C)c1cc(-c2ccc(F)c3ccccc23)nc(N)n1` (compound 10 µM): the “phospho-S6 immunofluorescence (z-score)” value turned out to be 1.27.

Take `COc1cc(C(C)=O)ccc1OCCCN1CCC(c2noc3cc(F)ccc23)CC1` [Iloperidone] (compound 10 µM): the “phospho-S6 immunofluorescence (z-score)” value was -0.23.

As for `CNCCc1ccccn1` [Betahistine (dihydrochloride)] (compound 10 µM), the “phospho-S6 immunofluorescence (z-score)” value amounted to 0.1.

For `COCCOc1ccc(N2CCN(CCn3ncc4c3nc(N)n3nc(-c5ccco5)nc43)CC2)cc1` [Preladenant] (compound 10 µM), the “phospho-S6 immunofluorescence (z-score)” value amounted to 0.79.

As for `COCCc1ccc(OCC(O)CNC(C)C)cc1` (stereo unspecified) [Metoprolol (Succinate)] (compound 10 µM), the “phospho-S6 immunofluorescence (z-score)” value is -0.38.

Turning to `O=C(O)COc1cccc(CN(Cc2ccc(-n3cccn3)cc2)S(=O)(=O)c2cccnc2)c1` [Taprenepag] (compound 10 µM), the “phospho-S6 immunofluorescence (z-score)” value came to 0.34.

Consider `C[C@H](NC(=O)c1c(C(F)F)nn(C)c1Oc1cccc(C(F)(F)F)c1)c1ccc(C(=O)O)cc1` (compound 10 µM), for which the “phospho-S6 immunofluorescence (z-score)” value worked out at 0.46.

For `c1cnc(NCc2ccc(CNc3ncccn3)cc2)nc1` (compound 10 µM), the “phospho-S6 immunofluorescence (z-score)” value was -0.26.

In the case of `Cc1nn(C)c2c1C(c1ccc(C(F)(F)F)cc1)C(C#N)=C(N)O2` (stereo unspecified) (compound 10 µM), the “phospho-S6 immunofluorescence (z-score)” value came to 2.28.

For the compound `C[C@H]1CN(C[C@H](Cc2ccccc2)C(=O)NCC(=O)O)CC[C@@]1(C)c1cccc(O)c1` [Alvimopan (dihydrate)] (compound 10 µM), the “phospho-S6 immunofluorescence (z-score)” value amounted to 0.49.

Turning to `Cc1cc(OCCCS(C)(=O)=O)cc(C)c1-c1cccc(COc2ccc3c(c2)OC[C@H]3CC(=O)O)c1` (compound 10 µM), the “phospho-S6 immunofluorescence (z-score)” value is 0.1.
